Consider seven compounds from PubChem BioAssay (NCATS).

Results filed as inconclusive are left out. Active and inactive are the calls of the source. Unless noted, calls follow the shape of the full dose curve.

Test [1] concerns the target Bile acid receptor (Homo sapiens) (UniProt Q96RI1). As to the kind of experiment: qHTS assay for small molecule agonists of farnesoid X receptor signaling (AID 588527).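 Also: series mostly up to about 77 µM; 0% = vehicle basal and 100% = reference agonist.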 The following applies: HEK293T FXR-UAS-bla, beta-lactamase ratio, 16 h; activation: stronger effect = higher value. In a few lines: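 Read-out: beta-lactamase reporter fluorescence with CCF4 substrate in GeneBLAzer FXR-UAS-bla HEK293T cells, after 16 h compound exposure at 37 C. Response scaled between DMSO basal (0%) and chenodeoxycholic acid at 100 uM (100%).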

Test [2] shares this target. As to the kind of experiment: qHTS assay for small molecule antagonists of farnesoid X receptor signaling (AID 588526). Also: % is scaled to controls: 0 for no effect and ±100 for the full control effect. In a few lines:
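Beta-lactamase reporter antagonist mode: HEK293T FXR-UAS-bla cells, titrated compound, CDCA stimulation, 16 h 37 C, CCF4 dye 2 h RT. Data normalized to CDCA 50 uM and DMSO; Hill-fit IC50.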
(In general: In qHTS, concentration-response curves come from the screen itself.)

The target of test [3] is Peroxisome proliferator-activated receptor delta (Homo sapiens) (UniProt Q03181). As to the kind of experiment: qHTS assay for small molecule agonists of peroxisome proliferator-activated receptor delta signaling (AID 588534).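 Also: 0% = DMSO basal wells and 100% = positive control agonist at 10 µM.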 In a few lines: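 Cells carrying a PPAR-delta beta-lactamase reporter were treated with compounds for 18 h at 37 °C in agonist mode. CCF4 fluorescence was read after 2 h; EC50 and efficacy from Hill fits.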

Test [4] is described as follows: qHTS assay for small molecule antagonists of peroxisome proliferator-activated receptor delta signaling (AID 588535).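 Also: cells co-treated with a PPAR-delta agonist as stimulator during compound exposure.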 The following applies: HEK293T PPARd-UAS-bla, beta-lactamase FRET ratio, 18 h; 460 nm channel. In short, it runs like this:
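HEK293T PPAR-delta-UAS-bla cells, 4000/well, 2% charcoal/dextran FBS; 5 h 37 C; cpd titration; 18 h 37 C; CCF4 2 h RT; FI 460/530 nm; Hill fit → IC50, efficacy.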

Test [5] addresses Vitamin D3 receptor (Homo sapiens) (UniProt P11473). Kind of test: qHTS assay for small molecule antagonists of vitamin D receptor signaling (AID 588541).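 Also: receptor activated by calcitriol during compound treatment; series mostly up to about 77 µM; % is scaled to controls: 0 for no effect and ±100 for the full control effect.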 In short, it runs like this:
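Antagonist-mode beta-lactamase reporter assay: HEK293T VDR-UAS-bla cells were exposed to titrated compound alongside 1-alpha,25-dihydroxyvitamin D3 at 3 nM final for 16 h. Values were normalized to the 50 nM agonist control and DMSO basal, with IC50 and efficacy from Hill equation fits.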

For test [6] the target is unchanged. Kind of test: qHTS assay for small molecule agonists of vitamin D receptor signaling (AID 588543).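 Also: 0% = DMSO basal and 100% = reference agonist control.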 In a few lines:
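β-lactamase reporter, VDR-UAS-bla HEK293T, agonist mode. Cells plated 5 h at 37 °C, compound titration 16 h at 37 °C, CCF4 dye 2 h RT, ratio 460/530 nm. Hill fit → EC50, efficacy vs 50 nM 1α,25-(OH)2D3.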

Test [7] deals with Retinoic acid receptor RXR-alpha (Homo sapiens) (UniProt P19793). As to the kind of experiment: qHTS assay for small molecule agonists of retinoid X receptor alpha signaling (AID 588544).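 Also: 0% = DMSO basal wells and 100% = reference agonist.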
The target in test [8] is Thyroid hormone receptor beta (Homo sapiens) (UniProt P10828). Kind of test: qHTS assay for small molecule agonists of thyroid hormone receptor beta signaling (AID 588545).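 Also: 0% = DMSO only and 100% = 10 nM T3.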 In short, it runs like this: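 Beta-lactamase reporter activity under TR response element control is measured in HEK 293 cells after 18 hrs compound exposure. Signal is ratiometric CCF4 fluorescence, 460/530 nm.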

Test [9] is described as follows: qHTS assay for small molecule antagonists of retinoid X receptor alpha signaling (AID 588546; active = well fitted inhibition curve with a large enough effect in the signal ratio, with a control signal flat, not every such curve was filed as active; the % refers to the signal ratio;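 also: cells stimulated with 9-cis-retinoic acid as agonist; % is scaled to controls: 0 for no effect and ±100 for the full control effect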). Particulars: HEK293T RXRa-UAS-bla, beta-lactamase ratio, antagonist mode; measured here: W530 green channel, cytotoxicity proxy. In short, it runs like this: (§1)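 Beta-lactamase reporter inhibition, read as CCF4 fluorescence ratio (ex 405, em 460/530 nm) after 2 h at RT. HEK293T UAS-bla cells, 2500/well, were stimulated with 9-cis-RA at 500 or 100 nM final alongside test compound for 18 h at 37 C.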

The target of test [10] is Retinoic acid receptor RXR-alpha (Homo sapiens) (UniProt P19793). Described as above. Particulars: HEK293T RXRa-UAS-bla, beta-lactamase ratio, antagonist mode. In a few lines: as §1
Test [11] deals with Thyroid hormone receptor beta (Homo sapiens) (UniProt P10828). As to the kind of experiment: qHTS assay for small molecule antagonists of thyroid hormone receptor beta signaling (AID 588547; active = well fitted inhibition curve with a large enough effect in the signal ratio, with a control signal flat, not every such curve was filed as active; the % refers to the signal ratio;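 also: cells stimulated with 0.4 nM T3 agonist during compound exposure; series mostly up to about 77 µM; % is scaled to controls: 0 for no effect and ±100 for the full control effect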). Particulars: TR-UAS-bla HEK293, beta-lactamase ratio, antagonist mode, 18 h. In short, it runs like this: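 Inhibition of T3-driven (0.4nM final) beta-lactamase reporter activity was measured over 0.59 nM to 92 uM compound after 18 h at 37 C. The cells were GripTite HEK293 TR-UAS-bla in charcoal/dextran-stripped serum, with CCF4 ratio read-out and IC50 from Hill fits.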

The target in test [12] is Peroxisome proliferator-activated receptor alpha (Homo sapiens) (UniProt Q07869). Kind of test: qHTS assay for small molecule agonists of the peroxisome proliferator-activated receptor alpha (PPARalpha) signaling pathway (AID 651778; active = well fitted curve in the direction sought with a large enough effect; an effect the other way counts as inactive or inconclusive; also: % of control where 0% means no effect). Particulars: PathHunter PPARalpha complementation, chemiluminescence, 6 h; max response: stronger effect = higher value. In a few lines:
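Chemiluminescence from complemented enzyme reported PPARalpha activation in cells after 6 hr of compound treatment at 37 C. The detection reagent was incubated for 60 min at room temperature, and compounds were scored as agonists.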

The nature of test [13]: qHTS assay for small molecule agonists of the antioxidant response element (ARE) signaling pathway measured by Nrf2-dependant transcriptional activity - cell viability counter screen (AID 720653; active = well fitted curve in the direction sought with a large enough effect in the repeat runs; an effect the other way counts as inactive or inconclusive; also: % is scaled to controls: 0 for no effect and ±100 for the full control effect). Particulars: ARE-bla HepG2 viability, CellTiter-Glo ATP luminescence, 16 h; max response: stronger effect = lower value. In short, it runs like this:
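Cytotoxicity counter screen: intracellular ATP quantified by CellTiter-Glo luminescence in the same ARE-bla HepG2 plates, after 16 h compound exposure and a 2 h beta-lactamase substrate step.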

The nature of test [14]: qHTS assay for cell viability of the p53RE-bla HCT-116 cell line (AID 743292; active = well fitted curve in the direction sought with a large enough effect; an effect the other way counts as inactive or inconclusive; also: % is scaled to controls: 0 for no effect and ±100 for the full control effect; nearly all actives have a fitted effect of over 55% in size). In short, it runs like this: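 CellSensor p53RE-bla HCT-116 cells, 4,000/well, preincubated 5 h at 37 C, then exposed to compounds in DMSO for 16 h at 37 C. Viability read as CellTiter-Glo luminescence (intracellular ATP) after 30 min at room temperature.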
The nature of test [15]: qHTS assay for small molecule activators of the p53 signaling pathway (AID 651743; active = well fitted activation curve with a large enough effect in the signal ratio, not every such curve was filed as active; the % refers to the signal ratio; also: series mostly up to about 92 µM; % of control where 0% means no effect). The following applies: HCT-116 p53RE-bla, beta-lactamase FRET ratio, 16 h; activation: stronger effect = higher value. In short, it runs like this: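 Read-out is fluorescence intensity from the LiveBLAzer B/G FRET substrate, added for 2 hours at room temperature after HCT-116 p53RE-bla cells had been incubated with compounds for 16 hours at 37 C.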

Test [16] is described as follows: qHTS assay for small molecule activators of the nuclear factor-kappa B (NF-kB) signaling pathway (AID 651749; active = well fitted activation curve with a large enough effect in the signal ratio; the % refers to the signal ratio; also: series mostly up to about 77 µM; % of control where 0% means no effect). The following applies: NF-kB-bla ME-180 cells, beta-lactamase FRET ratio, 16 h; activation: stronger effect = higher value. In short, it runs like this:
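Readout: beta-lactamase reporter driven by an NF-kB response element, detected fluorescently as loss of FRET. Cells were the ME-180 line, treated 16 hr at 37C with pin-transferred compound.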

A short description of test [17]: qHTS assay for cell viability of HEK293 cells (AID 743288; active = well fitted curve in the direction sought with a large enough effect; an effect the other way counts as inactive or inconclusive; also: % is scaled to controls: 0 for no effect and ±100 for the full control effect; nearly all actives have a fitted effect of over 50% in size). Particulars: ATP luminescence (CellTiter-Glo), 18 h; max response: stronger effect = lower value. In short, it runs like this:
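Environmental chemicals tested in qHTS format against parental HEK293 cells; 18 h treatment, 37 C; read-out ATP luminescence (CellTiter-Glo), 30 min RT development.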

The nature of test [18]: qHTS assay for environmental chemicals that activate the Aryl hydrocarbon Receptor (AhR) signaling pathway (AID 651777; active = well fitted curve in the direction sought with a large enough effect; an effect the other way counts as inactive or inconclusive; also: % of control where 0% means no effect; nearly all actives have a fitted effect of over 15% in size). The following applies: 1A2-DRE human hepatoma cells, luciferase, 24 h; activation: stronger effect = higher value. In a few lines: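 Human hepatoma 1A2-DRE cells, stably carrying a dioxin response element and CYP1A2 promoter driving luciferase, were exposed to compounds for 24 hr at 37 C and 5% CO2. Luciferase signal was then read after 30 min One-Glo at room temperature.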

A short description of test [19]: qHTS assay for small molecule agonists of the antioxidant response element (ARE) signaling pathway measured by Nrf2-dependant transcriptional activity (AID 720636; active = well fitted curve in the direction sought with a large enough effect in the repeat runs; an effect the other way counts as inactive or inconclusive; also: % of control where 0% means no effect). In short, it runs like this: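 ARE-luc HepG2 cells carrying an Nrf2-responsive luciferase reporter were plated in medium with 1% dialyzed FBS, left 6 hr at 37 C to attach, then exposed to compound for 16 hr. Luciferase luminescence was read after ONE-Glo addition.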

Test [20] has as its target Glucocorticoid receptor (Homo sapiens) (UniProt P04150). As to the kind of experiment: qHTS assay for small molecule agonists of glucocorticoid receptor signaling (AID 588532; active = well fitted curve in the direction sought with a large enough effect in the signal ratio, with a control signal flat; the % refers to the signal ratio;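 also: 100% = dexamethasone at 0.1 µM and 0% = DMSO only wells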). The following applies: HeLa MMTV-bla, beta-lactamase ratio, agonist, 18 h; activation: stronger effect = higher value, percent of dexamethasone control, DMSO zero. In a few lines:
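Quantitative HTS using CellSensor MMTV-bla HeLa cells in charcoal/dextran-treated serum; compounds tested up to 92 uM. After 18 h at 37 C, CCF4 dye reported reporter induction.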

Sequence of Peroxisome proliferator-activated receptor alpha (Homo sapiens) (Q07869 whole entry, looked up): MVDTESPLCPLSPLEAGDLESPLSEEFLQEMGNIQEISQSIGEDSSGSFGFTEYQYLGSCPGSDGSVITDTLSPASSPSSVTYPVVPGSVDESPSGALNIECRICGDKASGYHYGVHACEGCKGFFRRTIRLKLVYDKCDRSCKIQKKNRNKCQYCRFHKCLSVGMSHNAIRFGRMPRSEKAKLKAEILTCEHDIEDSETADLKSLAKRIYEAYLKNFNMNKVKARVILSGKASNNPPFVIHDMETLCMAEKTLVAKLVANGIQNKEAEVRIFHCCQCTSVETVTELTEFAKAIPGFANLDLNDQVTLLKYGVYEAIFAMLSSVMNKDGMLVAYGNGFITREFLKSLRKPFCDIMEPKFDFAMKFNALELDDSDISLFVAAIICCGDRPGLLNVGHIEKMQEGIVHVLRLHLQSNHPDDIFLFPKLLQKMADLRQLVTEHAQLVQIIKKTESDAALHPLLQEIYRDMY
Sequence of Retinoic acid receptor RXR-alpha (Homo sapiens) (P19793 whole entry, looked up): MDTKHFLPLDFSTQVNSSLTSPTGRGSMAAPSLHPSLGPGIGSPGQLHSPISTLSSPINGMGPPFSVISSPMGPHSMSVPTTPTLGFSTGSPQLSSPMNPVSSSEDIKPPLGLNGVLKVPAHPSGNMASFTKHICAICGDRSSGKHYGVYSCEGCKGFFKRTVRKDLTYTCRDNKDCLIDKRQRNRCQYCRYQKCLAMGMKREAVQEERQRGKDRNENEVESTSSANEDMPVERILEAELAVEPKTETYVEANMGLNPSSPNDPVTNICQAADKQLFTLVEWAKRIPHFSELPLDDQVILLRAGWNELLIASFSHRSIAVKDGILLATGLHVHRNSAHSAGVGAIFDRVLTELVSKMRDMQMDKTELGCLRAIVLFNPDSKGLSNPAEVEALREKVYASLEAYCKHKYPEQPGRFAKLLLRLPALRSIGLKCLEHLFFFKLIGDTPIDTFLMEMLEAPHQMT
Sequence of Peroxisome proliferator-activated receptor delta (Homo sapiens) (Q03181 whole entry, looked up): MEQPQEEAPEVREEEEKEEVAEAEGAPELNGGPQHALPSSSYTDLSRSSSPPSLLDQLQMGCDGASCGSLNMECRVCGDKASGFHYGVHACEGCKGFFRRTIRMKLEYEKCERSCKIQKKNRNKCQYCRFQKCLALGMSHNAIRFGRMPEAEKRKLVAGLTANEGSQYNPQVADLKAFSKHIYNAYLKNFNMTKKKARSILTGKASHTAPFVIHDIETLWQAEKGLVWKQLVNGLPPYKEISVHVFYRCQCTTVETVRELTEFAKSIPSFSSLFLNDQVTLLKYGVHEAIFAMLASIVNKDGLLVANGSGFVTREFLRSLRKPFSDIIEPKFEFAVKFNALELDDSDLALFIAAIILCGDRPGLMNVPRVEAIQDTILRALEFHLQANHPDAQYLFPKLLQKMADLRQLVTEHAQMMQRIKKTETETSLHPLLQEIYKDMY
Sequence of Thyroid hormone receptor beta (Homo sapiens) (P10828 whole entry, looked up): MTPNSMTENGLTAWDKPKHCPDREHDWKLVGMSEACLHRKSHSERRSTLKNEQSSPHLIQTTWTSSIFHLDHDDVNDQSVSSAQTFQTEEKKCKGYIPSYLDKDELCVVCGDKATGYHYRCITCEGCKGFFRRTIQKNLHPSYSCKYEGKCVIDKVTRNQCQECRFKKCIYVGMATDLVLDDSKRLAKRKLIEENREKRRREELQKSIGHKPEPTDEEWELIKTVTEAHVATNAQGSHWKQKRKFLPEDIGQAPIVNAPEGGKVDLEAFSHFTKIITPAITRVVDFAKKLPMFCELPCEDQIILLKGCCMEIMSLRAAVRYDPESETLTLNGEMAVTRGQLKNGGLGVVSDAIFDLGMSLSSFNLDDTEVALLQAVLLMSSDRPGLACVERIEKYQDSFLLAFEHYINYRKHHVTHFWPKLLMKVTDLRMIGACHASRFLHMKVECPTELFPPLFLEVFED
Sequence of Bile acid receptor (Homo sapiens) (Q96RI1 whole entry, looked up): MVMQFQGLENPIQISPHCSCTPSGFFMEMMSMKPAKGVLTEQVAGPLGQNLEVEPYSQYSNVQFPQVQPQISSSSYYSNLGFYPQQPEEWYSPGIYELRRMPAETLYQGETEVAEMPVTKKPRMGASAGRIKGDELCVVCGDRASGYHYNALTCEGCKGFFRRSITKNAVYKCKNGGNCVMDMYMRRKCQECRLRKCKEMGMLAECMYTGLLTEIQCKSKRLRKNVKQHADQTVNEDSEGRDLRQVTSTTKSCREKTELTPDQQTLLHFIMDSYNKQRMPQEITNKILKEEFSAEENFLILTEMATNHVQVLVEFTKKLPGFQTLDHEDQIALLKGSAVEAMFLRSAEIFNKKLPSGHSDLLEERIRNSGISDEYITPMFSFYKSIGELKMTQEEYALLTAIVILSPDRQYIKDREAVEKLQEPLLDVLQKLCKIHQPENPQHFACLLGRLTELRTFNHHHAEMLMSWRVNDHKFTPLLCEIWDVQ
Sequence of Vitamin D3 receptor (Homo sapiens) (P11473 whole entry, looked up): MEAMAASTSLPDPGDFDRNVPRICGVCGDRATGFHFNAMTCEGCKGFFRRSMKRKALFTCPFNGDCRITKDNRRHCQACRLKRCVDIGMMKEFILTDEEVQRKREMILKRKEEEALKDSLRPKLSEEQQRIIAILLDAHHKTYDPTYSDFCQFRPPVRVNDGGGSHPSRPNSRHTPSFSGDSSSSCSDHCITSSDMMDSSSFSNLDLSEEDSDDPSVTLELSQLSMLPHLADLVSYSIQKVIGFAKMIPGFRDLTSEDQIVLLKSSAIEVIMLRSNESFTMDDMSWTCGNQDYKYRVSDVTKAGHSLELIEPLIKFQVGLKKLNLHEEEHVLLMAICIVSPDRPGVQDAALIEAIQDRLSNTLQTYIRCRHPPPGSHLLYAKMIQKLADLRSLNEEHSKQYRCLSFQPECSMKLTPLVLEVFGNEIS
Sequence of Glucocorticoid receptor (Homo sapiens) (P04150 whole entry, looked up): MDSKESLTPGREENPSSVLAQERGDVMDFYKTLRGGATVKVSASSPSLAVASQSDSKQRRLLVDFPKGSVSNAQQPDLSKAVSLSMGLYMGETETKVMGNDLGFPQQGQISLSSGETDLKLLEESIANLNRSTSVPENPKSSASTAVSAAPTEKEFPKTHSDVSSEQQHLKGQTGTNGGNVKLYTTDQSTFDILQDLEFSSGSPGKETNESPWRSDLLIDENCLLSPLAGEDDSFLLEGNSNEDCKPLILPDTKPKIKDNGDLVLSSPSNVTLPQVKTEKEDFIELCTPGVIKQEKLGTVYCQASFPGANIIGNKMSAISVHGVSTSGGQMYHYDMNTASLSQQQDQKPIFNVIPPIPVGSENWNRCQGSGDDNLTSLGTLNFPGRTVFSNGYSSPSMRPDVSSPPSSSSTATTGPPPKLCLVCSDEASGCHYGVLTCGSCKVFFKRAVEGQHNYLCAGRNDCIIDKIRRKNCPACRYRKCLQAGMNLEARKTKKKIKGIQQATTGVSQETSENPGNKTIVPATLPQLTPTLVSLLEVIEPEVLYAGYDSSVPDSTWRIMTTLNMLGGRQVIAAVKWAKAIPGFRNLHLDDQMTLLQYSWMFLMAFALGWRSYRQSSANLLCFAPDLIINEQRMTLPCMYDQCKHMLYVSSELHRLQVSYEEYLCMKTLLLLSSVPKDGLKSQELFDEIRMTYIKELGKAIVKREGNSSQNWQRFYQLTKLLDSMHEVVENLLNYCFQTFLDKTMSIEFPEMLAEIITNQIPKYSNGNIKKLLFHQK

As for `N#CSCSc1nc2ccccc2s1`, in test [1], the activation is 15% (inactive).

As to `O=C(O)C1(C(=O)Nc2ccc(Cl)cc2Cl)CC1`, the activation in [1] is -11.8% (inactive).

For the compound `Cc1cc(C2CC2)nc(Nc2ccccc2)n1`, the Potency entry in test [2], in test [5], in test [7], in [8] and in test [14] was “inactive” in each case. The activation in test [1] is -4.1% (inactive). Besides, the result in test [3] and in test [6] was inactive. Further, the max response in [4] is 1.7%; in test [9], -2.59%; in test [10] it was -23.3% (inactive); in [12], 5.58% (inactive); in test [13], 0.0652% (inactive). Moreover, the activity change % (negative = inhibition) in test [11] is -20% (inactive).

Turning to `O=C(Nc1ccccc1)Nc1cnns1`, the Potency result in [2], in test [5], in [8] and in test [14] was “inactive” in each case. Also, the activation was -0.107% (inactive) in test [1], 2.3% (inactive) in test [15] and 0.693% (inactive) in [16]. Besides, the compound was classed as inactive in test [3] and in test [6]. Besides, the max response in [4] was -10.7%; in [9], 1.32%; in [10], -46.6% (inactive); in test [12], 0.0118% (inactive); in [13], -2.01% (inactive); in test [17] it was -16.6% (inactive). Besides, in test [11], the activity change % (negative = inhibition) is 24.1% (inactive).

Take `COC(=O)c1ccccc1S(=O)(=O)NC(=O)Nc1nc(C)nc(OC)n1`: the Potency entry in [2], in [5], in test [8] and in [19] was “inactive” each time. The compound was classed as inactive in test [3] and in [6]. The max response in test [4] is 36.9%; in test [9], -10.3%; in test [10], 25.6% (inactive); in test [12] it was 5.99% (inactive); in test [13] it was 13.7% (inactive); in [17], 9.36% (inactive). Besides, the activation in [15] is 6.08% (inactive); in test [18], -1.13% (inactive).

Turning to `CN/C(=N/[N+](=O)[O-])NCC1CCOC1` (stereo not given), the Potency result in test [2], in [5], in [7], in test [8], in test [19] and in test [14] was “inactive” throughout. Further, the activation in test [1] was -2.75% (inactive); in test [20], 0.122% (inactive); in test [15], 3.08% (inactive); in [16], -0.877% (inactive); in [18], -0.372% (inactive). Moreover, the compound was called inactive in test [3] and in [6]. Also, the max response in [4] is 22.2%; in test [12], -0.384% (inactive); in [13] it was -9.26% (inactive); in test [17], -6.54% (inactive). In [11], the activity change % (negative = inhibition) was -1.83% (inactive).

Regarding `c1ccc2cc3ccccc3cc2c1`, the activation in [1] was -1.8% (inactive).
